The results in this text go back to PubChem BioAssay AID1942 (Johns Hopkins Ion Channel Center, 2009).

In all, about 2,400 compounds went through this assay and about 580 (24%) were called active.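 How the source made its calls: active means activity change at or above the mean plus 3 SD of buffer wells without dofetilide, per plate; inactive means the rest.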 These entries were drawn from the full list.

The target of this assay is Potassium voltage-gated channel subfamily KQT member 2 (Rattus norvegicus) (UniProt O88943). Description: rat KCNQ2 channel activation by compounds alone, confirmation, counter-screen for hERG block protector project, cell-based, CHO, FluxOR thallium flux (AID 1942).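 Further: normalized value minus buffer-control mean plus three SD of buffer wells.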 Particulars: CHO-KCNQ2 cells, FluxOR thallium flux fluorescence; at 10 µM; stronger effect = higher value. Background: Counterscreens check selectivity or assay interference.
Chain of Potassium voltage-gated channel subfamily KQT member 2 (Rattus norvegicus) (O88943 whole entry, looked up): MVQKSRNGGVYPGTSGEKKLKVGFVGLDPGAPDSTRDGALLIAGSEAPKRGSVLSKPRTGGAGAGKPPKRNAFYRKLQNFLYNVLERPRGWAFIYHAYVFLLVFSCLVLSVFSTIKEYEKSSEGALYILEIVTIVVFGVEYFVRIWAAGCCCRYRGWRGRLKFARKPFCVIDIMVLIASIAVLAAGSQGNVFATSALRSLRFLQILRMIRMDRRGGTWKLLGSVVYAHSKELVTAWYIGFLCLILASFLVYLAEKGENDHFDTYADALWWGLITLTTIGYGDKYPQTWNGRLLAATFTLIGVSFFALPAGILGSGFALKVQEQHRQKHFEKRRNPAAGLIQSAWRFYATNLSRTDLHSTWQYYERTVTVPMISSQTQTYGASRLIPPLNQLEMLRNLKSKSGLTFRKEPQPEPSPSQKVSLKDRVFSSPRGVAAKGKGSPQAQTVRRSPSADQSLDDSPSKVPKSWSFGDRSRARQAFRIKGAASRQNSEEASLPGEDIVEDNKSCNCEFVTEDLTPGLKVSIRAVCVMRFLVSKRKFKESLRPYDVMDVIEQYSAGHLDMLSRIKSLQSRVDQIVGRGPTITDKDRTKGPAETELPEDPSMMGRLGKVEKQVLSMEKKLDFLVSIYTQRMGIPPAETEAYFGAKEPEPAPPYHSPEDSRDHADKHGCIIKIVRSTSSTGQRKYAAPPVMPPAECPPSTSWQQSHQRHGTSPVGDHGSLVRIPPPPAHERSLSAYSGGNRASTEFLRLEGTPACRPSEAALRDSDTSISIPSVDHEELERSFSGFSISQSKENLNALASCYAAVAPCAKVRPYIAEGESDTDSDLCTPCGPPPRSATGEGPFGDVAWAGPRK
Regarding `OC(CNCC(c1ccc(Cl)cc1Cl)c1c[nH]c2ccccc12)c1ccccc1` (stereo unspecified), the activity change, less the hit threshold was -43.4% (inactive). Then `S=c1[nH]nc(Cc2ccc(Br)cc2)n1/N=C/c1ccc(Cl)cc1`, with -13.3% (inactive); and `N#Cc1cccc(N=c2ssnc2Cl)c1`, with -15.2% (inactive); and `CC(C)(C)n1nnnc1C(c1cc2cc3c(cc2[nH]c1=O)OCCO3)N1CCSCC1` (stereo unspecified), with -17.4% (inactive).

As for `O=C(CN1C(=O)COc2ccccc21)NNC(=O)Nc1ccccc1F`, the activity change, less the hit threshold was -21.5% (inactive). With `Cc1ccnc(SCCn2c(N3CC(C)OC(C)C3)nc3c2c(=O)n(C)c(=O)n3C)n1` (stereo unspecified), the activity change, less the hit threshold is -16.5% (inactive). In the case of `COc1ccc(NC(=O)C(=O)NNC(=O)COc2ccc(OC)cc2)cc1` it was -24.3% (inactive). In the case of `O=C(CN1C(=O)S/C(=C\c2cccs2)C1=O)Nc1ccc(C(=O)O)c(O)c1`, the activity change, less the hit threshold was 21.5% (active).

With `CC(C)NC(=O)Nc1n[nH]c(Nc2ccc(Cl)cc2)n1`, the activity change, less the hit threshold was 13.2% (active).

Turning to `O=C(Cn1cncn1)c1ccccc1Br`, the activity change, less the hit threshold is -24% (inactive).

Regarding `CCOc1ccc(/C=C2/SC(=O)NC2=S)cc1`, the activity change, less the hit threshold is 83.5% (active). In the case of `CCOC(=O)C1=NN(C(=O)c2ccccc2)C(O)(c2ccc(C)cc2)C1` (stereo unspecified), the activity change, less the hit threshold was 2.6% (active). For the compound `O=C(c1cccc(C(F)(F)F)c1)C1CCCN(C(=O)CCn2cnnn2)C1` (stereo unspecified), the activity change, less the hit threshold is -8.8% (inactive).

For `COc1ccc(C(=O)N(CN2CCCC2=O)c2ccc(C)cc2)cc1`, the activity change, less the hit threshold is -3.9% (inactive). Then `CCCn1c(SCN2C(=O)c3ccccc3C2=O)nc2cc(Cl)ccc2c1=O`, with 21.1% (active); and `CNC(=O)c1[nH]cnc1C(=O)Nc1ccccn1`, with -9.6% (inactive); and `CC1Oc2ccccc2N(CC(=O)N2CCCCCC2)C1=O` (stereo unspecified), with -17.7% (inactive).

Consider `COc1cc(S(=O)(=O)Nc2c(C)cc(C)cc2C)ccc1Cl`, for which the activity change, less the hit threshold was -20.6% (inactive). Take `S=c1[nH]c(-c2cccs2)cn1-c1ccccc1`: the activity change, less the hit threshold was -6.4% (inactive). In the case of `O=C(O)CCCN1C(=O)C2C3c4ccccc4C(c4ccccc43)[C@@H]2C1=O` (stereo partly specified), the activity change, less the hit threshold is -24.6% (inactive).

Consider `COc1ccc(N2CCN(C(=O)c3ccc(-c4ccccc4)cc3)CC2)cc1`, for which the activity change, less the hit threshold was -20% (inactive). As for `NC(=O)[C@@H]1CCCN1Cc1nc(Cc2ccccc2Cl)no1`, the activity change, less the hit threshold is -17.5% (inactive). Then `COC(=O)c1ccc(NC(=O)COC(=O)C2CC(=O)N(Cc3ccccc3)C2)cc1` (stereo unspecified), with -26.7% (inactive); and `Cc1ccc(NC(=O)C(=O)NNC(=O)c2ccccc2C)cc1Cl`, with 90.3% (active); and `O=c1c2ccccc2nc(-c2ccc(Cl)c(Cl)c2)n1O`, with 68.4% (active). `Cc1ccc(OCCC(=O)OC(C)C(=O)NC2CC2)cc1` (stereo unspecified): the activity change, less the hit threshold was -9% (inactive). In the case of `CS(=O)(=O)N1CCC(C(=O)Nc2c(F)cccc2F)CC1` it was -11.1% (inactive); in that of `CCCCN(C(=O)CC1CCCC1)c1c(N)n(CC(C)C)c(=O)[nH]c1=O`, -9.9% (inactive); in that of `NS(=O)(=O)c1ccc(NC(=O)c2ccc(S(=O)(=O)N3CCc4ccccc43)cc2)cc1`, -7.3% (inactive). In the case of `Cc1nn(CCC#N)c2nc(-c3ccccc3)cc(C(F)(F)F)c12`, the activity change, less the hit threshold was -22.2% (inactive). As for `CCC1CCCCN1C(=S)NC(=O)c1cccc([N+](=O)[O-])c1` (stereo unspecified), the activity change, less the hit threshold was 24% (active).
